ChEMBL document CHEMBL3988442, “University of Dundee, Small-Polar-MMV Screening Library” (2021)
Screen size: about 48,000 compounds; about 13,000 (27%) showed an effect of 50% or more. The list shows a part of the results.

test system: Wolbachia pipientis; experiment: Anti-Wolbachia Cell-Based Screen; assay type: functional; parameters: scale not given: in the data most compounds retested in dose-response had high values; settings: 5 µM

In order of rising “Percent Effect” value:
1. COc1ncc(NS(=O)(=O)c2ccc(OC)c(C)c2)c(OC)n1  -43.62%
2. COCCC(=O)N1CC2(CCN(c3ccccc3)C2)C1  -36.12%
3. COc1ccc(F)cc1S(=O)(=O)NCC(c1cccn1C)N(C)C (stereo unspecified)  -20.36%
4. CCOCC1CN(Cc2ccco2)Cc2ccnn2C1 (stereo unspecified)  -17.9%
5. CC1COc2ccccc2N1C(=O)c1ccnc(-n2cncn2)c1 (stereo unspecified)  -16.23%
6. Cn1cc2c(n1)C(COCC1CC1)CN(Cc1ccsc1)C2 (stereo unspecified)  -15.61%
7. Cn1ccnc1CN1CCCN(C(=O)C2(C#N)CCCCC2)CC1  -11.9%
8. COc1cc(NCCNC(=O)c2cc[nH]c2C)cc(OC)c1  -11.29%
9. Cn1cc(CN2Cc3cn(C)nc3C(COCC3CC3)C2)cn1 (stereo unspecified)  -9.412%
10. CCOCC1CN(Cc2ccoc2)Cc2ncn(CC3CC3)c21 (stereo unspecified)  -9.148%
11. CC(C)=CCN1CCN(CCCOc2ccccc2)[C@H]2CS(=O)(=O)C[C@H]21  -8.839%
12. N#Cc1ccnc(N2CCN(CC(O)c3ccccc3Cl)CC2)c1 (stereo unspecified)  -8.703%
13. COCCC(=O)N1CC[C@@H](N2CCN(C)CC2)[C@@H]1Cc1ccccc1  -8.117%
14. CCOCC1CN(Cc2cnn(C)c2)Cc2ncn(CC3CC3)c21 (stereo unspecified)  -8.097%
15. CCC(NC(=O)Nc1cc(F)c(OC)c(F)c1)c1noc(C)n1 (stereo unspecified)  -7.836%
16. O=C(NCc1ncc[nH]1)c1c(F)cccc1I  -7.586%
17. N#Cc1c(Cl)nsc1NCc1ccc(N2CCSCC2)cc1  -6.213%
18. Cn1nc2c(cc1=O)CN(Cc1nc(-c3ccoc3)no1)CC2  -6.043%
19. O=C(CN1CCS(=O)(=O)CC1)NCc1cccc(Br)c1  -5.799%
20. CN(C)C(=O)c1nc2c(s1)CCCN2Cc1ccccc1  -4.503%
21. CNc1ncc(CN(C)C(=O)[C@@]23CNC[C@@H]2CN(C(=O)C2CC2)C3)cn1  -3.257%
22. Cc1ccsc1[C@@H]1CCN(C(=O)CCOc2ccccc2)C[C@H]1O  -3.102%
23. COc1ccc(S(=O)(=O)Nc2cccnc2-n2cncn2)cc1C  -1.49%
24. CC/C=C(/C)C(=O)N1CSCC1C(=O)NC1=NCCS1 (stereo unspecified)  -1.356%
25. COCC1(CNC(=O)Nc2cc(F)ccc2OC)CCCC1  -0.947%
26. Cn1ncc2c1C(COCC1CC1)CN(Cc1ccco1)C2 (stereo unspecified)  -0.8913%
27. CSCCC(=O)N1CC[C@@H](N2CCN(c3ccccc3F)CC2)[C@H](O)C1  -0.8189%
28. Cc1ccc(C)c2c(O)cc(CN3CCC(=O)NCC3C)nc12 (stereo unspecified)  -0.2793%
29. CCN1CCN(C(=O)C(C)N2CCN(Cc3nccn3C)CC2)CC1 (stereo unspecified)  0.1033%
30. COCC1CN(Cc2ccoc2)Cc2cn(C)nc21 (stereo unspecified)  2.216%
31. Cn1cnc2c1C(COCC1CC1)CN(Cc1ccsc1)C2 (stereo unspecified)  3.226%
32. COCCCC1(CO)CCCN(Cc2nccs2)C1 (stereo unspecified)  3.777%
33. CCN(C(=O)c1ccccc1I)C1CC(=O)NC1=O (stereo unspecified)  4.049%
34. COc1ccc2c(c1)nc1n2[C@@H](CNCc2nccs2)COC1  4.423%
35. O=C(CO)N1CC[C@@H](N2CCN(c3ccccc3F)CC2)[C@H](O)C1  5.557%
36. CC(C)(C)OC(=O)NC(C)(C)c1noc(CSc2nncs2)n1  7.03%
37. CC(OCC1CC1)C(=O)N1CCCN(Cc2nccn2C)CC1 (stereo unspecified)  15.71%
38. COc1ccc(F)cc1S(=O)(=O)NCC(O)c1sccc1C (stereo unspecified)  28.76%
39. CC(C)C(C(=O)N1CCCN(Cc2nccn2C)CC1)N1CCCC1 (stereo unspecified)  74.16%
40. COc1ccc(F)cc1S(=O)(=O)NCCn1cnc(C)cc1=O  77.48%
41. CC(C)COCC1CN(Cc2ccsc2)Cc2ncn(C)c21 (stereo unspecified)  90.56%
42. COc1ccc(S(=O)(=O)NCCn2cnc(C)cc2=O)cc1C  93.11%
43. CN1CCN([C@@H]2CN(C(=O)CCOc3ccccc3)C[C@H]2O)CC1  98.51%
44. CC(C(=O)N1CCCCCC1)N1CCN(Cc2nccn2C)CC1 (stereo unspecified)  103.6%
45. CCOCC(=O)N1C[C@@H](O)[C@H](N2CCN(c3ccccc3)CC2)C1  110.9%
46. CC(C(=O)N1CCOCC1)N1CCN(Cc2nccn2C)CC1 (stereo unspecified)  114%
47. CC(C)COCC1CN(Cc2ccco2)Cc2ncn(C)c21 (stereo unspecified)  120.7%
48. CC(C)COCC1CN(Cc2cnn(C)c2)Cc2ncn(C)c21 (stereo unspecified)  123.1%
49. CC(C)COCC1CN(Cc2ccoc2)Cc2ncn(C)c21 (stereo unspecified)  128.9%
50. COCCC(=O)N1C[C@@H](O)[C@H](N2CCN(c3ccccc3)CC2)C1  133.4%
51. COCC(=O)N1C[C@@H](O)[C@H](N2CCN(c3ccccc3)CC2)C1  143.5%
